According to PubChem BioAssay AID1159580 (chemical genetic matrix, 2015):
The campaign covered roughly 5,500 compounds. About 2,000 (36%) were called active. Another 18% or so got no clear call; they are omitted. Cut-off read from the data, not from the text of the source: active = normalized growth mostly below about 0.91 (no sharp cut-off); inconclusive = no clear call, values can overlap the other calls; inactive = mostly above about 0.92. The list shows a part of the results.

Test: chemical genetic growth profiling, strain panel (AID 1159580);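 note: tested at 20 µM; growth read once vehicle control cultures reached saturation at 30 °C; 1 = growth at the plate median or of vehicle wells; lower values mean less growth of the strain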
Details: growth OD

Measured: normalized growth

COc1cc2c(cc1OC)[C@@H]1C(=O)c3ccc4c(c3O[C@@H]1CO2)C=CC(C)(C)O4
inactive: S. cerevisiae deletion strains, locus YKL009W, strain mrt4, active compounds read low 0.999 | S. cerevisiae deletion strains, locus YKL068W, active compounds read low 0.982 | S. cerevisiae deletion strains, locus YKL085W, strain MDH1 (second series), active compounds read low 0.967 | S. cerevisiae deletion strains, locus YKL085W, strain MDH1, active compounds read low 0.967 | S. cerevisiae deletion strains, locus YKL160W, strain elf1, active compounds read low 0.973 | S. cerevisiae deletion strains, locus YKL190W, strain CNB1, active compounds read low 0.986 | S. cerevisiae deletion strains, locus YKR001C, strain vps1, active compounds read low 0.934 | S. cerevisiae deletion strains, locus YKR026C, strain gcn3, active compounds read low 1.01 | S. cerevisiae deletion strains, locus YKR091W, strain srl3, active compounds read low 1 | S. cerevisiae deletion strains, locus YLL001W, strain dnm1, active compounds read low 0.992 | S. cerevisiae deletion strains, locus YLL026W, active compounds read low 1.01 | S. cerevisiae deletion strains, locus YLL041C, strain sdh2, active compounds read low 1.01 | S. cerevisiae deletion strains, locus YLR027C, strain aat2, active compounds read low 0.982 | S. cerevisiae deletion strains, locus YLR039C, strain RIC1, active compounds read low 0.891 | S. cerevisiae deletion strains, locus YLR058C, strain SHM2, active compounds read low 0.983 | S. cerevisiae deletion strains, locus YLR102C, strain apc9, active compounds read low 0.982 | S. cerevisiae deletion strains, locus YLR113W, strain HOG1, active compounds read low 0.898 | S. cerevisiae deletion strains, locus YLR221C, strain rsa3, active compounds read low 0.983 | S. cerevisiae deletion strains, locus YLR258W, strain gsy2, active compounds read low 0.994 | S. cerevisiae deletion strains, locus YLR262C, strain YPT6 (second series), active compounds read low 0.868 | S. cerevisiae deletion strains, locus YLR262C, strain YPT6, active compounds read low 0.916 | S. cerevisiae deletion strains, locus YLR268W, strain sec22, active compounds read low 0.97 | S. cerevisiae deletion strains, locus YLR320W, strain mms22, active compounds read low 0.89 | S. cerevisiae deletion strains, locus YLR330W, strain CHS5, active compounds read low 0.986 | S. cerevisiae deletion strains, locus YLR342W, strain FKS1 (second series), active compounds read low 0.943 | S. cerevisiae deletion strains, locus YLR342W, strain FKS1, active compounds read low 0.946 | S. cerevisiae deletion strains, locus YLR357W, strain rsc2, active compounds read low 0.992 | S. cerevisiae deletion strains, locus YLR370C, strain arc18, active compounds read low 1.01 | S. cerevisiae deletion strains, locus YLR371W, strain rom2, active compounds read low 0.961 | S. cerevisiae deletion strains, locus YLR384C, strain iki3, active compounds read low 1.03 | S. cerevisiae deletion strains, locus YLR418C, strain cdc73, active compounds read low 0.962 | S. cerevisiae deletion strains, locus YML016C, strain PPZ1, active compounds read low 0.981 | S. cerevisiae deletion strains, locus YML032C, strain rad52, active compounds read low 0.964 | S. cerevisiae deletion strains, locus YML120C, strain ndi1, active compounds read low 0.979 | S. cerevisiae deletion strains, locus YML124C, strain tub3, active compounds read low 0.982 | S. cerevisiae deletion strains, locus YMR058W, strain fet3, active compounds read low 0.978 | S. cerevisiae deletion strains, locus YMR078C, strain ctf18, active compounds read low 0.952 | S. cerevisiae deletion strains, locus YMR125W, strain sto1, active compounds read low 1.02 | S. cerevisiae deletion strains, locus YMR129W, active compounds read low 0.995 | S. cerevisiae deletion strains, locus YMR205C, strain PFK2, active compounds read low 0.92 | S. cerevisiae deletion strains, locus YMR223W, strain ubp8, active compounds read low 0.954 | S. cerevisiae deletion strains, locus YMR231W, strain pep5, active compounds read low 1.02 | S. cerevisiae deletion strains, locus YMR263W, strain SAP30, active compounds read low 1 | S. cerevisiae deletion strains, locus YMR307W, strain GAS1, active compounds read low 0.86 | S. cerevisiae deletion strains, locus YNL067W, strain RPL9B, active compounds read low 1.01 | S. cerevisiae deletion strains, locus YNL071W, strain lat1, active compounds read low 0.942 | S. cerevisiae deletion strains, locus YNL128W, strain TEP1, active compounds read low 0.995 | S. cerevisiae deletion strains, locus YNL153C, strain GIM3, active compounds read low 1.02 | S. cerevisiae deletion strains, locus YNL183C, strain NPR1, active compounds read low 0.896 | S. cerevisiae deletion strains, locus YNL209W, strain ssb2, active compounds read low 1.03 | S. cerevisiae deletion strains, locus YNL233W, strain BNI4, active compounds read low 1 | S. cerevisiae deletion strains, locus YNL248C, strain rpa49, active compounds read low 1.02 | S. cerevisiae deletion strains, locus YNL250W, strain rad50, active compounds read low 0.972 | S. cerevisiae deletion strains, locus YNL271C, strain bni1, active compounds read low 0.963 | S. cerevisiae deletion strains, locus YNL298W, strain CLA4, active compounds read low 0.984 | S. cerevisiae deletion strains, locus YNL307C, strain MCK1, active compounds read low 0.929 | S. cerevisiae deletion strains, locus YNL322C, strain KRE1 (second series), active compounds read low 1.02 | S. cerevisiae deletion strains, locus YNL322C, strain KRE1, active compounds read low 0.987 | S. cerevisiae deletion strains, locus YNR049C, strain mso1, active compounds read low 1.01 | S. cerevisiae deletion strains, locus YNR052C, strain pop2, active compounds read low 0.951 | S. cerevisiae deletion strains, locus YOL006C, strain TOP1, active compounds read low 0.908 | S. cerevisiae deletion strains, locus YOL012C, strain htz1 1.09 | S. cerevisiae deletion strains, locus YOL147C, strain pex11, active compounds read low 0.969 | S. cerevisiae deletion strains, locus YOR001W, strain rrp6, active compounds read low 0.997 | S. cerevisiae deletion strains, locus YOR061W, strain CKA2, active compounds read low 0.987 | S. cerevisiae deletion strains, locus YOR069W, strain VPS5, active compounds read low 0.985 | S. cerevisiae deletion strains, locus YOR070C, strain gyp1, active compounds read low 1.01 | S. cerevisiae deletion strains, locus YOR080W, strain dia2, active compounds read low 1.02 | S. cerevisiae deletion strains, locus YOR083W, strain WHI5, active compounds read low 0.943 | S. cerevisiae deletion strains, locus YOR106W, strain vam3, active compounds read low 0.98 | S. cerevisiae deletion strains, locus YOR136W, strain idh2, active compounds read low 0.983 | S. cerevisiae deletion strains, locus YOR144C, strain elg1, active compounds read low 0.979 | S. cerevisiae deletion strains, locus YOR184W, strain ser1, active compounds read low 0.899 | S. cerevisiae deletion strains, locus YOR231W, strain MKK1, active compounds read low 0.953 | S. cerevisiae deletion strains, locus YOR265W, strain rbl2, active compounds read low 1.01 | S. cerevisiae deletion strains, locus YOR270C, strain vph1, active compounds read low 0.922 | S. cerevisiae deletion strains, locus YOR290C, strain snf2, active compounds read low 1.01 | S. cerevisiae deletion strains, locus YOR316C, strain cot1, active compounds read low 0.966 | S. cerevisiae deletion strains, locus YPL051W, strain arl3, active compounds read low 0.973 | S. cerevisiae deletion strains, locus YPL055C, strain LGE1, active compounds read low 0.995 | S. cerevisiae deletion strains, locus YPL078C, strain atp4, active compounds read low 1.01 | S. cerevisiae deletion strains, locus YPL106C, strain sse1, active compounds read low 1.06 | S. cerevisiae deletion strains, locus YPL240C, strain hsp82, active compounds read low 1.04 | S. cerevisiae deletion strains, locus YPL241C, strain CIN2, active compounds read low 0.986 | S. cerevisiae deletion strains, locus YPL256C, strain CLN2, active compounds read low 0.928 | S. cerevisiae deletion strains, locus YPR119W, strain clb2, active compounds read low 0.983 | S. cerevisiae deletion strains, locus YPR141C, strain kar3, active compounds read low 0.95 | S. cerevisiae deletion strains, locus YPR163C, strain tif3, active compounds read low 0.975 | S. cerevisiae deletion strains, locus YPR167C, strain met16, active compounds read low 0.967 | S. cerevisiae deletion strains, strain wtn01, active compounds read low 0.971 | S. cerevisiae strains, strain wild type, active compounds read low 0.984
